According to PubChem BioAssay:
Calls of active or inactive are those of the source. Unless noted, no rule for the calls is given here.

How the values were obtained:
[1] = system: Wnt5a (protein binding on small-molecule microarray); assay: Wnt5a binders on small-molecule microarray, primary screen, biophysical, 635/667 nm fluorescence (AID 1142); settings: 635 nm fluorescence, higher = more signal;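 also: fluorescence read at 667 nm with signal to noise per printed feature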
[2] = cell viability in Huh7 cells, primary screen, cytotoxicity control for HCV replication inhibitor project, CellTiter-Glo luminescence, basal, 48 h (AID 1143); settings: Huh7 HCV replicon, higher = more signal, called active from +8 up or from −8 down;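 also: Huh7 hepatoma cells carrying a hepatitis C replication reporter with no stimulus; test concentration not given here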
[3] = P. aeruginosa biofilm formation inhibitors, primary screen, PAO1 strain, BacTiter-Glo luminescence, LB-PBS (AID 1144); settings: 12 h, higher = more signal
[4] = CREB reporter modulators without forskolin, primary screen, cell-based, PC12, CRE-LacZ reporter, unstimulated (AID 1145); settings: no forskolin, luminescence, 4.5 h, higher = more signal, called active from +8 up or from −8 down
[5] = CREB reporter modulators under forskolin, primary screen, cell-based, PC12, CRE-LacZ reporter, forskolin-stimulated (AID 1146); settings: luminescence, 4.5 h, higher = more signal, called active from +8 up or from −8 down;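 also: PC12 cells with 6xCRE LacZ reporter stimulated by forskolin 10 µM; beta-galactosidase reporter signal reflecting CREB driven transcription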
[6] = target: Streptavidin (Streptomyces avidinii) (UniProt P22629); assay: streptavidin binders on small-molecule microarray, primary screen, artefact control for SMM compound annotation, biophysical, 635/667 nm fluorescence (AID 1147); settings: streptavidin binding, higher = more signal;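 also: signal reflects streptavidin binding to arrayed compounds as a control protein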
[7] = small-molecule binders of probe aInhba, primary screen, biochemical, small-molecule microarray, 635/667 nm fluorescence (AID 1148); settings: higher = more signal;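 also: score merges 667nm spot fluorescence with signal-to-noise for antibody binding to printed compounds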
Torsin-1A (Homo sapiens) [8] = target: Torsin-1A (Homo sapiens) (UniProt O14656); assay: torsin A binders from cell lysate, primary screen, small-molecule microarray, wild-type, 635/667 nm (AID 1149); settings: COS7 hTOR1A-WT lysate, 635 nm fluorescence, higher = more signal
Torsin-1A (Homo sapiens) [9] = target: Torsin-1A (Homo sapiens) (UniProt O14656); assay: small-molecule binders of mutant TOR1A in lysate, primary screen, cell lysate, small-molecule microarray, COS7 lysate, 635/667 nm fluorescence (AID 1150); settings: COS7 hTOR1A mutant lysate, 635 nm fluorescence, higher = more signal;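 also: score pools 667 nm emission and signal to noise measuring lysate protein binding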
[10] = system: Sonic hedgehog protein (Shh); assay: small-molecule binders of Shh protein, primary screen, biochemical, small-molecule microarray, 635/667 nm fluorescence (AID 1151); settings: small-molecule microarray binding, 635 nm fluorescence; higher = more signal;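 also: Shh protein binding to compounds spotted on small-molecule microarray slides; score combines spot fluorescence intensity with signal-to-noise across triplicate slides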

Chain of Streptavidin (Streptomyces avidinii) (P22629 whole entry, looked up): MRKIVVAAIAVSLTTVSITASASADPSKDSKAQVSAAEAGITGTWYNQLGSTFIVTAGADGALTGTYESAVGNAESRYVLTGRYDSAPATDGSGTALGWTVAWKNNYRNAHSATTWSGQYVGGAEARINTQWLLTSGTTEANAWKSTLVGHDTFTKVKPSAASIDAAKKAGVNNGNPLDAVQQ
Chain of Torsin-1A (Homo sapiens) (O14656 whole entry, looked up): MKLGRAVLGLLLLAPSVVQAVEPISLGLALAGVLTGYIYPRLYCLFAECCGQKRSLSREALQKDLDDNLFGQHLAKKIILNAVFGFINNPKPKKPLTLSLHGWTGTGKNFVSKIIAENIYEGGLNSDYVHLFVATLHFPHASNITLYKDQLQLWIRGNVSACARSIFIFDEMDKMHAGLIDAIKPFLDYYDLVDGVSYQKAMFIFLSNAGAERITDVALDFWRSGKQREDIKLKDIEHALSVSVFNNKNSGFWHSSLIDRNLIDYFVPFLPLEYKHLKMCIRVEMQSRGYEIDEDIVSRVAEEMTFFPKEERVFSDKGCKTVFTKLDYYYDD

SMILES	composite z-score [1]	z-score [2]	z-score [3]	z-score [4]	z-score [5]	composite z-score [6]	composite z-score [7]	composite z-score (Torsin-1A (Homo sapiens) [8])	composite z-score (Torsin-1A (Homo sapiens) [9])	composite z-score [10]
CC(C)N1C(=O)c2ccccc2[C@](C)(C(=O)NCCCN(C)C)[C@@H]1c1ccc(CO)cc1	-0.265	0.17 (inactive)	0.352 (inactive)	-0.0888 (inactive)	-0.297 (inactive)	0.578	-0.204	3.98	3.56	0.0142
O=C1O[C@H](c2ccccc2)[C@H](c2ccccc2)N2[C@H]1[C@@H](C(=O)N1CCCCCCC1)[C@]1(C(=O)Nc3ccc(C#CC4=CCCCC4)cc31)[C@H]2c1ccc(O)cc1	2.45	-5.14 (inactive)	-1.54 (inactive)	-1.43 (inactive)	-0.464 (inactive)	4.23	1.98	3.97	3.82	2.29
COCCOC(=O)N1C(=O)[C@@]2(c3cc(C#CC4=CCCCC4)ccc31)[C@H](c1ccc(OCCO)cc1)N1[C@H](c3ccccc3)[C@H](c3ccccc3)OC(=O)[C@H]1[C@@H]2C(=O)Nc1nc2ccccc2s1	0.329	-3.52 (inactive)	-2.45 (inactive)	-1.16 (inactive)	-0.482 (inactive)	1.27	-0.0178	-0.0779	0.394	0.911
C=CCC(OC(C)=O)[C@@H]1[C@@H](N(Cc2cc3ccccc3o2)C(=O)c2cccc3ccccc23)c2cc(OCCCO)ccc2N1C(=O)Cc1ccc(OC)cc1 (stereo not given in full)	0.235	-1.1 (inactive)	0.0686 (inactive)	0.279 (inactive)	0.496 (inactive)	-0.0552	-0.0804	0.175	0.138	1.16
O=C1OCCC/C=C\[C@H]2OC34C=CCN(CCN5CCOCC5)C(=O)[C@H]3N(CCO)C(=O)[C@@H]4C12 (stereo not given in full)	-0.425	0.364 (inactive)	0.145 (inactive)	-0.342 (inactive)	0.0806 (inactive)	-0.671	-0.203	-0.176	-0.506	-0.703
COc1ccc(C#Cc2ccc3c(c2)[C@]2(C(=O)N3)[C@H](c3ccc(OCCO)cc3)N3[C@H](c4ccccc4)[C@H](c4ccccc4)OC(=O)[C@H]3[C@@H]2C(=O)Nc2nc3ccccc3s2)cc1	0.603	-2.92 (inactive)	-1.54 (inactive)	0.918 (inactive)	-0.203 (inactive)	1.07	0.143	1.15	0.564	1
O=C(NCc1ccccc1)[C@@H]1c2ccccc2C(=O)N(Cc2cc(F)cc(C(F)(F)F)c2)[C@H]1c1ccc(CO)cc1	0.0748	-1.26 (inactive)	0.339 (inactive)	-0.0888 (inactive)	-1.61 (inactive)	0.0709	0.0227	0.484	0.426	1.15
C=C(CCCC)C(=O)CC[C@H](OC(=O)c1ccccc1-c1ccccc1C(=O)O)c1ccc(CO)o1	0.123	0.0343 (inactive)	-0.976 (inactive)	-0.177 (inactive)	-0.56 (inactive)	1.5	0.0154	0.472	0.622	1.99
C=C(C(=O)CC[C@@H](OC(=O)c1cccnc1)c1ccc(OCCO)cc1)C(C)C	0.725	-8.32 (active)	0.118 (inactive)	20 (active)	0.12 (inactive)	-0.136	-0.128	0.0998	0.97	1.58
CN1C(=O)C2C(C1=O)C1C=C(c3ccc(CO)cc3)C2C(C2CC2)N1Cc1sc2ccccc2c1Cl (stereo not given)	0.567	-3.96 (inactive)	0.277 (inactive)	2.75 (inactive)	-0.825 (inactive)	2.1	0.432	1.08	1.57	0.25
COc1cc(NN2C(C(O)c3ccccc3)C=CC3C(=O)N(c4ccccc4)C(=O)C32)cc(OC)c1OC (stereo not given)	0.421	-3.47 (inactive)	-0.525 (inactive)	0.433 (inactive)	-0.557 (inactive)	0.148	0.0829	0.179	0.989	0.89
[N-]=[N+]=Nc1ccccc1[C@@H]1OC(c2ccc(OCCCO)cc2)=N[C@]1(CCS(=O)(=O)c1ccccc1)C(=O)N1CCCCC1	0.626	-2.42 (inactive)	0.0668 (inactive)	1.43 (inactive)	-0.642 (inactive)	1.45	0.453	1.09	0.736	-0.394
CC(C)(C)OC(=O)CC[C@@]1(C(=O)NCC(O)CO)N=C(c2ccc(OCCCO)cc2)O[C@@H]1c1ccccc1 (stereo not given in full)	0.0271	0.496 (inactive)	-1.15 (inactive)	2.06 (inactive)	-0.904 (inactive)	-0.0256	-0.0361	1.07	1.01	-0.887
COC(=O)[C@@]1(Cc2ccc(F)cc2)[C@H]2c3cc(C(=O)N4CCCC4)n(Cc4ccc(Cl)c(C(F)(F)F)c4)c3C[C@H]2CN1C(=O)c1ccccc1	1.99	-2.95 (inactive)	0.678 (inactive)	0.204 (inactive)	1.49 (inactive)	2.28	1.35	0.0817	0.51	-0.239
C=CCN1Cc2ccccc2C[C@]2(N=C(c3ccc(OCCCO)cc3)O[C@@H]2c2ccccc2)C1=O	0.469	-4.28 (inactive)	-0.066 (inactive)	1.64 (inactive)	-1.28 (inactive)	-0.138	0.167	0.821	1.15	1.81
CN(C)CCCC[C@@H]1NC(=O)[C@@H]2C[C@H](C(=O)NCCCCCN)[C@H](c3ccc(O)cc3)N2C1=O	-0.286	0.202 (inactive)	-0.504 (inactive)	0.549 (inactive)	0.304 (inactive)	1.26	-0.0639	0.424	0.901	-0.631
COc1ccccc1CN1C(=O)c2ccccc2[C@](Cc2ccccc2I)(C(=O)NCc2ccccc2)[C@@H]1c1ccc(CO)cc1	0.0733	-0.553 (inactive)	0.166 (inactive)	-0.412 (inactive)	-0.0005 (inactive)	-0.476	0.0627	0.999	2.06	-0.197
Cc1ccc(S[C@]2(C(=O)NCC(C)C)CC(=O)N(Cc3ccccc3)[C@@H]2c2ccc(CO)cc2)cc1	-0.405	-1.13 (inactive)	0.459 (inactive)	-0.179 (inactive)	0.98 (inactive)	-0.987	-0.152	-0.258	-0.293	-1.45
CN1C(=O)C2C=CC(C(O)C3=C[C@H]4C[C@@H](C3)C4(C)C)N(Nc3ccc([N+](=O)[O-])cc3[N+](=O)[O-])C2C1=O (stereo not given in full)	0.325	-0.119 (inactive)	-0.184 (inactive)	0.443 (inactive)	-0.946 (inactive)	1.56	0.421	0.124	0.566	0.0842
C=CCNC(=O)[C@H]1[C@@H]2C(=O)O[C@@H](c3ccccc3)[C@@H](c3ccccc3)N2[C@@H](c2ccc(OCCO)cc2)[C@]12C(=O)N(C(=O)OCCOC)c1ccc(C#CC3(O)CCCCCC3)cc12	0.558	-2.88 (inactive)	-0.148 (inactive)	0.761 (inactive)	0.309 (inactive)	0.37	0.569	1.79	0.907	1.65
COC(=O)[C@@]1(Cc2ccc(OC)cc2)[C@H]2c3cc(C(=O)N4CCCC4)n(CCN4CCOCC4)c3C[C@H]2CN1C(=O)c1ccccc1	2.64	-0.267 (inactive)	0.356 (inactive)	0.966 (inactive)	1.64 (inactive)	2.02	1.75	0.27	1.71	-0.641
COc1ccc(CCNC(=O)[C@@]2(C)c3ccccc3C(=O)N(Cc3ccccc3)[C@H]2c2ccc(CO)cc2)cc1	0.968	-5.28 (inactive)	-2.01 (inactive)	0.208 (inactive)	0.303 (inactive)	1.3	0.122	2.07	1.67	2.16
